# Assay results reported in PubChem BioAssay AID488969 (Vanderbilt High Throughput Screening Facility, 2010).
# The full ranking holds about 110,000 compounds; the median of “z-score” is about -0.1, and the highest 2% start at about 2. The entries come from a sample that favours the highest values as a whole. Active and inactive are the calls of the source.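 How the source made its calls: active means z-score in the third read window above 3 or below -3; inactive means the rest.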
# Target: Metabotropic glutamate receptor 8 (Rattus norvegicus) (UniProt P70579)
# Sequence (P70579 whole entry, looked up): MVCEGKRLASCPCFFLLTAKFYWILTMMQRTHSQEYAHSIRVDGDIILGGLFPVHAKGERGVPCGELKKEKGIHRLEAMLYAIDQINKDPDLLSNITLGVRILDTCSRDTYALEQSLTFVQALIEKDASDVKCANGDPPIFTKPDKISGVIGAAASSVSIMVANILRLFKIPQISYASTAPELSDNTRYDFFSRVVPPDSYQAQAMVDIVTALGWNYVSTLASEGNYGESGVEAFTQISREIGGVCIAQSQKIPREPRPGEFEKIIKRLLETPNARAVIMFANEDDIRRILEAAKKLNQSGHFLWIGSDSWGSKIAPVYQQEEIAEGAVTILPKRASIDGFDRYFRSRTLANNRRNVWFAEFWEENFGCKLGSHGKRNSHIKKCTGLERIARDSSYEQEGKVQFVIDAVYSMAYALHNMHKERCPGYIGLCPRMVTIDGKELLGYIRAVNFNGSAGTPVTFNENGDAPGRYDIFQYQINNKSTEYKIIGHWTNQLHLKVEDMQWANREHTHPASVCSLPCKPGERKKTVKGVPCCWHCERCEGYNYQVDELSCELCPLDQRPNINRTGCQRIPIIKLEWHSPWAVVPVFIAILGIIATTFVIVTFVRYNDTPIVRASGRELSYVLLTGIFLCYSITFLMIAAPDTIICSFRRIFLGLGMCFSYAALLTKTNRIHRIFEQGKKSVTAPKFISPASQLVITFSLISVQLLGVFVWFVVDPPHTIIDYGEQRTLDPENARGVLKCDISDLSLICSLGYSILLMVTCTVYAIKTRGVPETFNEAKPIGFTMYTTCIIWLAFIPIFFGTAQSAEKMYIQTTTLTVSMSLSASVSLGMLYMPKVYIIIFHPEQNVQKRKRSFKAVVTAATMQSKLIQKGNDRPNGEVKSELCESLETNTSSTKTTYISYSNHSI
# Experiment: mGluR8 Gi/Go-coupled signaling modulation – cell-based, rat, thallium flux, HTS, primary screen (AID 488969)
# Settings: HEK293 rat mGluR8, GIRK (G protein-gated inwardly rectifying potassium channel) thallium flux, FluoZin2; at 10 µM; stronger effect = higher value; submaximal glutamate (EC20) added with thallium
row,Structure (SMILES),z-score
1,CCC(=O)Nc1nnc(CSCc2ccc(F)cc2)s1,0.0266
2,Cc1nnc(NC(=O)Cc2cccs2)s1,2.4
3,O=C(C1CCN(S(=O)(=O)c2cccc3cccnc23)CC1)N1CCn2c1nc1ccccc12,-0.522
4,Cc1cc(C)nc(NS(=O)(=O)c2ccc(NC(=O)CCC3COc4ccccc4O3)cc2)n1 (stereo not given),-0.4
5,O=C(c1ccccc1CCc1ccccc1)N1CCN(c2ccccn2)CC1,2.38
6,CS(=O)(=O)c1ccc(Cl)c(S(=O)(=O)NCc2ccccc2)c1,0.117
7,CC1CCCN(S(=O)(=O)c2ccc(C(=O)Nc3ccccc3-c3nc4ccccc4[nH]3)cc2)C1 (stereo not given),-0.205
8,CCOC(=O)c1nnn(-c2nonc2N)c1COc1cc(C)c(Cl)c(C)c1,-0.174
9,O=C(Nc1nccs1)C1C2/C=C\CCCCC21 (stereo not given),0.175
10,COc1ccccc1Nc1nc(N)nc(CN2CCC(Cc3ccccc3)CC2)n1,0.165
11,CCCCNC(=S)N/N=C1\CCCCc2ccccc21,2.17
12,COc1ccc(CCN(Cc2cccs2)S(=O)(=O)c2ccc(S(=O)(=O)N3CCC(C)CC3)cc2)cc1OC,-0.101
13,COc1ccc(S(=O)(=O)N(C)CC(=O)Nc2ccc3c(c2)OCO3)cc1,0.0177
14,Cc1ccc(Cn2c(NCCc3ccccc3)nc3c2c(=O)n(C)c(=O)n3C)cc1,-0.251
15,COCCN(C(=O)Cc1cccs1)C(C(=O)NCc1ccc(OC)cc1)c1ccc(OC)cc1 (stereo not given),-0.202
16,CC(/C=N/n1c(-c2cc(C)[nH]n2)n[nH]c1=S)=C\c1ccccc1,-0.302
17,CCc1cc2c(NCc3ccco3)ncnc2s1,-0.444
18,CCN(C(=O)CSc1cc(-c2ccccc2)c2ccc(OC)cc2n1)C1CCS(=O)(=O)C1 (stereo not given),-0.108
19,C=CCNC(=O)CSc1cc([N+](=O)[O-])cc(S(=O)(=O)Cc2ccccc2)c1,0.665
20,O=C(NCC1CCN(c2ccc(S(=O)(=O)N3CCOCC3)cc2)CC1)c1cccc(Cl)c1,0.0384
21,Fc1c(F)c(F)c(N=Cc2ccc3ncccc3c2)c(F)c1F,0.201
22,C/C(CC(O)c1ccc2ccccc2n1)=N/O (stereo not given),5.27 (active)
23,COCCCNS(=O)(=O)c1ccc(SC)cc1,-0.232
24,CCOC(=O)c1oc2ccccc2c1NC(=O)COc1ccc(F)cc1,-0.456
25,CC(C)C(C)(C#N)NC(=O)CSc1nnc(-c2ccncc2)n1Cc1ccccc1 (stereo not given),0.023

row,Structure (SMILES),z-score
1,CCCCOc1ccc(-c2nc(/C=N/c3nccs3)c(O)o2)cc1,2.84
2,Cc1cc(C)cc(C(=O)NC(=S)Nc2ccc3c(c2)OCCO3)c1,-0.353
3,CC1(C)Cc2nc(N3CCOCC3)c(C#N)cc2CO1,-0.0959
4,COc1ccc(-n2cnc3cc(NC(=O)c4ccco4)ccc32)cc1,-1.7
5,CCc1cc(C(N)=O)c(NC(=O)c2ccc(OC)cc2)s1,3.98 (active)
6,COc1ccc(-c2csc(NC(=O)c3nc(-c4ccccc4)oc3C)n2)cc1,0.528
7,O=C(Nc1ccc(F)cc1)NC1CCCCC1,0.532
8,Nc1ccc(C(=O)Nc2nc3ccccc3s2)cc1,-0.363
9,O=C(NS(=O)(=O)c1ccccc1)c1ccccc1O,0.0922
10,CC12CCC(C(=O)N(NC(=O)c3ccccc3Cl)C1=O)C2(C)C (stereo not given),0.00342
11,O=C(N1CCCCC1)N1CCN(C(=O)N(c2ccccc2)c2ccccc2)CC1,3.16 (active)
12,COC(=O)c1cc(Cl)c(NC(=O)/C=C/c2ccc(Cl)cc2)cc1OC,-0.0302
13,CCOc1ccccc1NC(=O)Nc1cccc(C(C)=O)c1,3.62 (active)
14,CC(C)(C)C1CCC(OCC(O)CN2CCN(c3ccccc3)CC2)CC1 (stereo not given),-0.235
15,Cc1cccc(C)c1OCC(=O)NCc1nnc(SCC(=O)NC2CCCCC2C)n1C (stereo not given),-0.0497
16,c1ccc(OCCSc2nc3ccccc3[nH]2)cc1,2.69
17,O=C(NCc1ccccc1)/C(=N\O)c1ccccc1,0.503
18,Clc1ccccc1CN1CCC(Cc2ccccc2)CC1,-0.0513
19,CCC(c1nnnn1CCOC)N(Cc1ccc(C)cc1)Cc1cc2cc(OC)ccc2[nH]c1=O (stereo not given),0.378
20,COc1ccc(CNC(=O)Cc2csc(Nc3nc(=S)[nH]c4ccccc34)n2)cc1,8.83 (active)
21,O=C(Nc1ccc(N2CCN(C(=O)c3ccco3)CC2)cc1)c1ccc2c(c1)OCO2,0.192
22,Cc1cnc(NC(=O)COc2cccc3c2OC(C)(C)C3)s1,0.713
23,CCOC(=O)C1=c2s/c(=C\c3cccnc3)c(=O)n2C(N)=C(C(=O)OC)C1c1cccnc1 (stereo not given),0.984
24,CCOC(CNC(=O)CCc1c(C)nc2nc(C)nn2c1C)OCC,-0.308
25,Cn1c(CNC(=O)c2ccc(Cl)cc2)nnc1SCC(=O)Nc1sc2c(c1C#N)CCCC2,0.356

row,Structure (SMILES),z-score
1,CCn1c(N2CCN(C(=S)NCC(C)C)CC2)nc2ccccc21,-0.148
2,O=C(Oc1ccccc1)c1cc2ccccc2o1,2.68
3,CC(C)(C)NCC(O)COc1c(F)cc(Br)cc1F (stereo not given),0.622
4,O=C(NCc1ccco1)c1ccc(COc2cc(Cl)ccc2Cl)cc1,0.104
5,CCOC(=O)N1CCC(NCCNC(=O)c2ccccc2)CC1,0.292
6,CCOC(=O)C1CCN(C(=O)CSc2nnc(-c3ccco3)n2-c2ccccc2)CC1,-0.369
7,CC(C)(C)c1cc[n+](/C(C(=S)NC2CC2)=C(/[O-])c2ccc(Cl)s2)cc1,-0.275
8,COc1ccc(-c2nsc(SCC(=O)Nc3ccc4c(c3)OCO4)n2)cc1,-0.142
9,CCOC(=O)N1CCN(c2c(F)cc3[nH]c(=S)[nH]c3c2Br)CC1,6.26 (active)
10,CC(C)CC(=O)Nc1nnn(C)n1,0.332
11,CCn1c(-c2csc3ccccc23)n[nH]c1=S,-0.273
12,COc1ccc(-c2nc(N)n[nH]2)cc1,-0.101
13,CCc1cccc2c(C(=O)COC(=O)/C=C/c3ccc(O)c(OC)c3)c[nH]c12,0.418
14,O=S(=O)(c1cccc(C(F)(F)F)c1)N1CCC(c2cc(-c3cccc4ccccc34)n[nH]2)CC1,1.58
15,Cc1ccc2nc(N3C(=O)C(O)=C(C(=O)c4ccco4)C3c3cccs3)sc2c1 (stereo not given),-1.09
16,O=C(Nc1ccc2c(c1)OCCO2)NC12CC3CC(CC(C3)C1)C2,2.32
17,CCc1ccc(C(C(=O)NCc2ccc(OC)cc2)N(CCOC)C(=O)Cc2cccs2)cc1 (stereo not given),-0.37
18,CC(NC(=O)COc1ccc(/C=N/NC(=O)C(=O)Nc2ccccc2Br)cc1)c1ccccc1 (stereo not given),0.00853
19,O=C(COc1ccc(Cl)cc1Cl)Nc1nc2n(n1)C(c1ccccc1)CC(=O)N2 (stereo not given),-0.56
20,CCN=c1scc(-c2ccco2)n1/N=C/c1ccc(O)cc1,6.24 (active)
21,O=c1[nH]c2ccc(Cl)cc2c(-c2ccccc2)c1N1CCN(CCO)CC1,0.464
22,O=C(CSc1nnc(Cc2cc(=O)[nH]c(=O)[nH]2)n1-c1ccccc1)NCC1CCCO1 (stereo not given),0.18
23,O=C(CSc1n[nH]c(-c2ccco2)n1)Nc1sc2c(c1C(=O)Nc1ccccc1)CCCC2,-0.294
24,O=C(CC(NC(=O)c1ccccc1)c1ccccc1)Nc1cccc2ccccc12 (stereo not given),-0.0391
25,CCCc1ccc(OCC(=O)NNC(=S)NC(=O)c2ccco2)cc1,5.78 (active)
